Consider eight molecules from PubChem BioAssay (NCI).

About 83,000 compounds went through this panel and 20% of them were active in at least one assay; those are over-represented in the sample as a whole.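 96-well plates, one dose, 48 hours. Percent growth reported; active if below 10.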 Values without a mark were called inactive. Calls of active or inactive are those of the source.

Among the test systems are HCT-15 colon; HT29 colon; SNB-75 CNS; SNB-19 CNS; U251 CNS; PC-3 prostate; SK-MEL-5 melanoma; UACC-62 melanoma; LOX IMVI melanoma; SK-MEL-28 melanoma; SK-MEL-2 melanoma; EKVX NSCLC; SN12C renal; UO-31 renal; TK-10 renal; ACHN renal; CAKI-1 renal; A498 renal; CCRF-CEM leukemia; MOLT-4 leukemia.
What all share (experiment): NCI-60 one-dose screen, 48 h (100 = growth as untreated, 0 = no growth, -100 = all killed)
Holding throughout (details): 10 µM unless noted

With `N#C/C(=C\c1ccc([N+](=O)[O-])s1)c1nc2cc(Br)ccc2s1`, the growth is -52.1% (active) in the experiment with HCT-15 colon; 21.8% in the experiment with HT29 colon; 12% with SNB-75 CNS; 7.78% (active) in the experiment with SNB-19 CNS; -20.5% (active) in the experiment on U251 CNS; -49% (active) in the experiment with PC-3 prostate. Moreover, the growth was -97.7% (active) in the experiment with SK-MEL-5 melanoma; 17% in the experiment with UACC-62 melanoma; -54.1% (active) in the experiment with LOX IMVI melanoma; 12% in the experiment with SK-MEL-28 melanoma; -41.1% (active) in the experiment on SK-MEL-2 melanoma; -30.8% (active) in the experiment with EKVX NSCLC. For the same molecule, the growth in the experiment with SN12C renal is -30.1% (active); with UO-31 renal, -52.1% (active); in the experiment with TK-10 renal, 4.33% (active); with ACHN renal, -56.8% (active); with CAKI-1 renal, -2.73% (active); with A498 renal, 109%. The growth with CCRF-CEM leukemia is -19.5% (active); in the experiment on MOLT-4 leukemia it was -18.8% (active).

With `Cc1nn(-c2ccccc2)c(Cl)c1/C=C/C(=O)c1ccc(F)cc1`, the growth with HCT-15 colon was 73.9%; in the experiment with HT29 colon, 91.1%; with SNB-75 CNS, 97.9%; in the experiment with SNB-19 CNS it was 87%; in the experiment with U251 CNS, 75.9%; in the experiment with PC-3 prostate, 78.7%. Also, the growth with SK-MEL-5 melanoma is 91.7%; in the experiment with UACC-62 melanoma, 65.2%; in the experiment with LOX IMVI melanoma it was 76.5%; in the experiment with SK-MEL-28 melanoma it was 105%; in the experiment with SK-MEL-2 melanoma it was 92.8%; in the experiment with EKVX NSCLC, 93.1%. The growth is 88.9% in the experiment on SN12C renal; 79.1% with UO-31 renal; 101% in the experiment on TK-10 renal; 97.5% in the experiment on ACHN renal; 95.9% in the experiment on CAKI-1 renal; 81.5% with A498 renal. Also, the growth with CCRF-CEM leukemia is 4.52% (active); in the experiment on MOLT-4 leukemia, 20.7%.

In the case of `COc1ccc(C(=O)c2nc3ccccc3n2CC(=O)c2ccc(Cl)cc2)cc1`, the growth is 17.4% in the experiment on HCT-15 colon; 16.1% in the experiment on HT29 colon; 1.37% (active) in the experiment with SNB-75 CNS; 48.2% in the experiment with SNB-19 CNS; 22.7% in the experiment with U251 CNS; 34.9% with PC-3 prostate. Also, the growth is 20.5% in the experiment with SK-MEL-5 melanoma; 13.2% in the experiment on UACC-62 melanoma; 39.2% with LOX IMVI melanoma; 45.5% in the experiment on SK-MEL-28 melanoma; 63.5% in the experiment with SK-MEL-2 melanoma; 86% in the experiment on EKVX NSCLC. The growth is 45.5% in the experiment with SN12C renal; 45.6% in the experiment on UO-31 renal; 51.7% with TK-10 renal; 48.6% in the experiment on ACHN renal; 23.7% in the experiment on CAKI-1 renal; 72.5% in the experiment with A498 renal. Further, the growth in the experiment on CCRF-CEM leukemia is 13.8%; in the experiment with MOLT-4 leukemia it was 17.2%.

For `CCc1c2c(nc3ccc(OCc4ccc(B(O)O)cc4)cc13)-c1cc3c(c(=O)n1C2)COC(=O)[C@]3(O)CC`, the growth is 18% in the experiment with HCT-15 colon; 3.65% (active) in the experiment with HT29 colon; -7.42% (active) with SNB-75 CNS; 8.1% (active) in the experiment with SNB-19 CNS; -12% (active) with U251 CNS; 24.4% in the experiment on PC-3 prostate. In addition, the growth is -67.5% (active) with SK-MEL-5 melanoma; -25.1% (active) in the experiment on UACC-62 melanoma; -47.8% (active) with LOX IMVI melanoma; 36% with SK-MEL-28 melanoma; 7.66% (active) in the experiment with SK-MEL-2 melanoma; 25.4% with EKVX NSCLC. Also, the growth is 6.55% (active) in the experiment on SN12C renal; -15.8% (active) in the experiment with UO-31 renal; 27.5% in the experiment with TK-10 renal; -12.6% (active) in the experiment with ACHN renal; -21% (active) with CAKI-1 renal; -58.4% (active) with A498 renal. The figures for the growth in the experiment on CCRF-CEM leukemia and in the experiment on MOLT-4 leukemia were 4.37% (active) and -5.64% (active), respectively.

Consider `Nc1ccccc1NC(=O)c1ccc(-n2nc(-c3ccccc3)c3ccccc32)cc1`, for which the growth with HCT-15 colon is 76.7%; in the experiment with HT29 colon, 88.4%; in the experiment on SNB-75 CNS it was 38.4%; in the experiment on SNB-19 CNS, 78.8%; in the experiment with U251 CNS, -85.6% (active); in the experiment on PC-3 prostate, 58.6%. The growth with SK-MEL-5 melanoma is 82.9%; with UACC-62 melanoma, 77.5%; in the experiment on LOX IMVI melanoma, 79.7%; with SK-MEL-28 melanoma, 99.7%; in the experiment on SK-MEL-2 melanoma it was 94.3%; with EKVX NSCLC, 89.7%. Also, the growth in the experiment with SN12C renal was 52.3%; with UO-31 renal it was -62.7% (active); in the experiment with TK-10 renal it was 94.1%; with ACHN renal, 90.6%; in the experiment on CAKI-1 renal, 73.4%; with A498 renal, 89.8%. The growth in the experiment on CCRF-CEM leukemia is 9.38% (active); in the experiment with MOLT-4 leukemia, 4.66% (active).

Consider `COc1ccc2c(c1)oc1c(C)c3c(c(C)c12)C(=O)N(CCN1CCOCC1)C3=O`, for which the growth is 102% with HCT-15 colon; 99.3% with HT29 colon; 99.5% in the experiment on SNB-75 CNS; 97.5% in the experiment with SNB-19 CNS; 105% with U251 CNS; 82.8% in the experiment with PC-3 prostate. Further, the growth in the experiment on SK-MEL-5 melanoma was 97.5%; in the experiment on UACC-62 melanoma it was 93.3%; with LOX IMVI melanoma, 96.4%; in the experiment with SK-MEL-28 melanoma, 103%; in the experiment with SK-MEL-2 melanoma it was 124%; with EKVX NSCLC it was 110%. The growth in the experiment with SN12C renal was 93.2%; with UO-31 renal, 85.1%; in the experiment on TK-10 renal, 115%; in the experiment with ACHN renal it was 104%; in the experiment on CAKI-1 renal, 88.1%; with A498 renal it was 109%. In addition, the growth with CCRF-CEM leukemia is 77.4%; in the experiment with MOLT-4 leukemia, 83.1%.

Turning to `Brc1ccc2[nH]cc(-c3cncn3CCc3ccccc3)c2c1`, the growth in the experiment on HCT-15 colon was 52.8%; in the experiment on HT29 colon, 65.6%; in the experiment with SNB-75 CNS, 36.7%; in the experiment with SNB-19 CNS, 65.6%; with U251 CNS it was 55.7%; in the experiment with PC-3 prostate it was 53.9%. Moreover, the growth with SK-MEL-5 melanoma was 10.4%; in the experiment with UACC-62 melanoma it was 52.9%; in the experiment on LOX IMVI melanoma, 64.1%; with SK-MEL-28 melanoma it was 69.6%; with SK-MEL-2 melanoma it was 55.8%; with EKVX NSCLC, 36.6%. For the same molecule, the growth is 59.1% in the experiment with SN12C renal; 52.7% in the experiment with UO-31 renal; -60.4% (active) with TK-10 renal; 65.7% with ACHN renal; 35.4% in the experiment on CAKI-1 renal; 29.3% in the experiment on A498 renal. The growth in the experiment with CCRF-CEM leukemia was 57.9%; with MOLT-4 leukemia it was 48.6%.

Take `Cc1ccc(C(=O)/C(=C\c2ccc([N+](=O)[O-])cc2)S(=O)Cc2ccc(F)cc2)cc1` (stereo not given): the growth in the experiment with HCT-15 colon is 7.72% (active); with HT29 colon it was -49.1% (active); in the experiment with SNB-75 CNS, 57.1%; in the experiment on SNB-19 CNS it was 41.2%; with U251 CNS, -7.84% (active); with PC-3 prostate, -0.882% (active). Further, the growth with SK-MEL-5 melanoma was 64.6%; in the experiment on UACC-62 melanoma it was -34.5% (active); in the experiment with LOX IMVI melanoma it was -39% (active); in the experiment on SK-MEL-28 melanoma, 17.3%; with SK-MEL-2 melanoma, 62.3%; in the experiment on EKVX NSCLC, 58.5%. Moreover, the growth is -52.1% (active) in the experiment with SN12C renal; -46.1% (active) in the experiment with UO-31 renal; 17.6% with TK-10 renal; -1.53% (active) in the experiment with ACHN renal; 30.3% with CAKI-1 renal; 68.7% in the experiment on A498 renal. For the same molecule, the values for the growth with CCRF-CEM leukemia and with MOLT-4 leukemia were 3.64% (active) and 1.47% (active), respectively.
